The nature of test [1]: NCI Yeast Anticancer Drug Screen. Data for the rad50 strain (AID 155).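 Further: 0% = growth of vehicle-only cultures of the same strain.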 The note with it: S. cerevisiae rad50 strain growth inhibition; at 50.0 µM; stronger effect = higher value. A digest of the protocol:
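Inhibition values express reduced yeast growth in compound-treated cultures relative to vehicle-treated controls.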

A short description of test [2]: NCI Yeast Anticancer Drug Screen. Data for the mec2-1 strain (AID 157). The note with it: S. cerevisiae mec2-1 strain, at 50.0 µM, stronger effect = higher value. The essentials: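 Test agents were screened against the mec2-1 yeast strain, with defined DNA repair or cell cycle alteration. Growth was scored as inhibition against vehicle-only controls.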
The nature of test [3]: NCI Yeast Anticancer Drug Screen. Data for the sgs1 mgt1 strain (AID 161).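 Further: 0% = growth of cultures given vehicle only.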 The note with it: S. cerevisiae sgs1 mgt1 strain, at 50.0 µM, stronger effect = higher value. A digest of the protocol:
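Mutant yeast exposed to compound; growth scored against vehicle-only wells.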

The nature of test [4]: NCI Yeast Anticancer Drug Screen. Data for the cln2 rad14 strain (AID 165).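 Further: 0% = growth equal to vehicle treated cultures.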 The note with it: S. cerevisiae cln2 rad14 strain, at 50.0 µM, stronger effect = higher value. The essentials: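 Growth of compound-exposed yeast (cln2 rad14 genotype) measured and expressed as inhibition relative to vehicle.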
Test [5] is described as follows: NCI Yeast Anticancer Drug Screen. Data for the bub3 strain (AID 167). To be noted: S. cerevisiae bub3 mutant strain, at 50.0 µM, stronger effect = higher value. The essentials:
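Steps: expose the mutant yeast strain to compound; grow alongside vehicle-treated cultures; measure growth; express inhibition against the vehicle cultures.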

The nature of test [6]: NCI Yeast Anticancer Drug Screen. Data for the mlh1 rad18 strain (AID 175). To be noted: S. cerevisiae mlh1 rad18 strain growth inhibition; at 50.0 µM; stronger effect = higher value. The essentials: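 In this whole-cell yeast screen, a strain with altered DNA damage repair is challenged with compound, and its growth is measured against matched vehicle-treated controls.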

Molecules are shown by their SMILES. Compounds without any hit were thinned out: in the full panel of roughly 79,000, 15% have a hit. A number with no mark means an inactive call. Active and inactive are the calls of the source. No stated cut-off is given here; in the data, active means growth inhibition above about 70%; inactive means the rest.

`O=C1c2ccccc2-c2cc(F)ccc21`: the growth inhibition in test [1] is 18.3%; in test [2] it was -10.4%; in test [3], -7.4%; in test [4], -6.25%; in test [5], 17.6%; in test [6], -0.1%.
For the compound `CSCCCCCSC`, the growth inhibition in test [1] was 0.6%; in test [2], -27.1%; in test [3], -25.3%; in test [4] it was 0.45%; in test [5], -3.75%; in test [6] it was 0.55%.
Turning to `O=CC(=C\c1cccs1)/C(C=O)=C\c1cccs1`, the growth inhibition in test [1] was 99.3% (active); in test [2], 99.5% (active); in test [3], 99.5% (active); in test [4], 99.1% (active); in test [5] it was 99.4% (active); in test [6], 88.5% (active).
Turning to `C(=C\c1nc2ccccc2nc1/C=C/c1ccccc1)/c1ccccc1`, the growth inhibition in test [1] is -25.9%; in test [2], -9.4%; in test [3], -13.8%; in test [4], -12.3%; in test [5], 2.7%; in test [6], 9.45%.
Take `CN(C)C(=O)Nc1ccc(F)cc1`: the growth inhibition in test [1] is -5.75%; in test [2] it was -25.6%; in test [3] it was 13.6%; in test [4], -20.6%; in test [5], -24.9%; in test [6], -16.6%.
Take `CC(=O)OCC(OC(C)=O)C(OC(C)=O)C(OC(C)=O)C1OC(=O)C(OC(C)=O)C1OC(C)=O` (stereo unspecified): the growth inhibition is 0.5% in test [1]; -12% in test [2]; 3.8% in test [3]; 2.25% in test [4]; -0.75% in test [5]; 9.9% in test [6].
`CN(C)C(=O)CCOc1ccccc1`: the growth inhibition was 0.55% in test [1]; -12.6% in test [2]; -18.9% in test [3]; -56.3% in test [4]; -7.05% in test [5]; -7.2% in test [6].
Take `CN(C)c1nc(O)cc(=O)[nH]1`: the growth inhibition in test [1] was 5.05%; in test [2] it was -0.35%; in test [3] it was -6.6%; in test [4], -34.8%; in test [5], 8.3%; in test [6] it was 25.3%.
`Fc1ccc(-c2nnc(-c3ccccc3)o2)cc1`: the growth inhibition was 21.4% in test [1]; 19.1% in test [2]; 25.2% in test [3]; 7.2% in test [4]; 31.4% in test [5]; 8.15% in test [6].
Turning to `O=C(O[C@H]1[C@@H]2C=CO[C@@H](OC3OC(CO)C(O)C(O)C3O)[C@@H]2[C@@]2(CO)O[C@@H]12)c1ccc(O)c(O)c1` (stereo partly specified), the growth inhibition is -20.3% in test [1]; -40% in test [2]; -4.6% in test [3]; 3.1% in test [4]; -8.35% in test [5]; 0.4% in test [6].
Consider `CCCCCCCCCC/C=C/c1c(C)[nH]c2ccccc2c1=O`, for which the growth inhibition is -11.9% in test [1]; 8.7% in test [2]; -6.3% in test [3]; -6.5% in test [4]; -8.45% in test [5]; -11.1% in test [6].
`CC(=O)CC(=O)NCCCN1CCCCCC1`: the growth inhibition is -1.1% in test [1]; -20.1% in test [2]; -9.45% in test [3]; -1.05% in test [4]; -11.2% in test [5]; -4.35% in test [6].
Consider `Nc1ccc(C(=O)Nc2ccccn2)cc1`, for which the growth inhibition in test [1] is -9.1%; in test [2], -9.55%; in test [3], -13.4%; in test [4] it was -27.6%; in test [5], 3.1%; in test [6] it was -2.55%.
As for `O=C(NCCCCCCNC(=O)NCc1ccco1)NCc1ccco1`, the growth inhibition in test [1] was -22.7%; in test [2] it was -28.2%; in test [3], -28.1%; in test [4], -15.7%; in test [5], 0.05%; in test [6], -19.9%.
On to `Cc1cc(N=Nc2ccc(S(=O)(=O)O)c3ccccc23)ccc1O`, for which the growth inhibition was -33.6% in test [1]; 9.75% in test [2]; -5.1% in test [3]; -66.1% in test [4]; 12.9% in test [5]; -5.6% in test [6].
On to `CCCCCCCCC(O)C(O)CCCCCCCC(=O)OC` (stereo unspecified), for which the growth inhibition was -15.3% in test [1]; 5% in test [2]; -4.55% in test [3]; -105% in test [4]; 30.5% in test [5]; -22.9% in test [6].
For the compound `CCOC(=O)c1c(-c2ccc([N+](=O)[O-])cc2)c(/C=N\O)n(-c2ccccc2)c1C`, the growth inhibition is 1.45% in test [1]; 6.7% in test [2]; 3.3% in test [3]; -17% in test [4]; -1.95% in test [5]; 20% in test [6].
As to `O=C(NC(Cc1ccccc1)C(=O)NNc1ccccc1Cl)OCc1ccccc1` (stereo unspecified), the growth inhibition was 92.4% (active) in test [1]; 86.3% (active) in test [2]; 94.7% (active) in test [3]; 55.5% in test [4]; 80% (active) in test [5]; 89.5% (active) in test [6].
Consider `CN(C)NC(=S)NC12CC3CC(CC(C3)C1)C2`, for which the growth inhibition was -15.3% in test [1]; -5.25% in test [2]; -10.2% in test [3]; -18.9% in test [4]; -2.8% in test [5]; 11.8% in test [6].
With `CC1CN=C(N(Cc2ccc(F)cc2)C(=O)Nc2ccc(Cl)cc2)S1` (stereo unspecified), the growth inhibition was -35.5% in test [1]; -8.95% in test [2]; -41.5% in test [3]; 1.6% in test [4]; 7.7% in test [5]; -34.3% in test [6].
With `CCCCCCCCCCCCCC(=O)OCC1OC(n2cc(F)c(=O)[nH]c2=O)C(N)C(OC(=O)CCCCCCCCCCCCC)C1O` (stereo unspecified), the growth inhibition in test [1] is 27.4%; in test [2] it was 7.4%; in test [3], 22.5%; in test [4], 35.3%; in test [5], 11.6%; in test [6], 24.1%.

These data come from PubChem BioAssay (NCI).
